Screens from PubChem BioAssay.
Shown are actives, neighbours in structure and some others; about 3.5% of the full set was active somewhere.
MITF primary: MITF inhibitors, primary screen, biochemical, AlphaScreen, human. AlphaScreen MITF homodimerization, bead proximity signal. inhibition, % at 2.6 µM. 650,000 compounds, 0.91% hits; in the data active = inhibition above about 50%;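 also: 0% = vehicle wells with protein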
TEAD-YAP block: TEAD-YAP interaction inhibition, primary screen, TEAD-YAP interaction inhibitor project, luminescence, HEK-TIYL cells; TEAD-Gal4/YAP UAS-luciferase luminescence; inhibition, % at 9.12 µM; 640,000 compounds, 1.4% hits; in the data active = inhibition above about 32%;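 also: 0% = median of test compound wells and 100% = reference inhibitor wells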
FBW7 activator: FBW7 E3 ligase activators, primary screen, biochemical, AlphaScreen, human | F-box/WD repeat-containing protein 7 (Homo sapiens), Q969H0 | AlphaScreen FBW7–phospho-cyclin E peptide binding, activator screen | normalized activity (activation), % at 26.1 µM | 650,000 compounds, 0.13% hits | AID 1259310, 2017; in the data active = normalized activity above about 1.9%;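 also: purified mutant Fbw7 with reduced substrate affinity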
Target sequence (Q969H0 whole entry, looked up): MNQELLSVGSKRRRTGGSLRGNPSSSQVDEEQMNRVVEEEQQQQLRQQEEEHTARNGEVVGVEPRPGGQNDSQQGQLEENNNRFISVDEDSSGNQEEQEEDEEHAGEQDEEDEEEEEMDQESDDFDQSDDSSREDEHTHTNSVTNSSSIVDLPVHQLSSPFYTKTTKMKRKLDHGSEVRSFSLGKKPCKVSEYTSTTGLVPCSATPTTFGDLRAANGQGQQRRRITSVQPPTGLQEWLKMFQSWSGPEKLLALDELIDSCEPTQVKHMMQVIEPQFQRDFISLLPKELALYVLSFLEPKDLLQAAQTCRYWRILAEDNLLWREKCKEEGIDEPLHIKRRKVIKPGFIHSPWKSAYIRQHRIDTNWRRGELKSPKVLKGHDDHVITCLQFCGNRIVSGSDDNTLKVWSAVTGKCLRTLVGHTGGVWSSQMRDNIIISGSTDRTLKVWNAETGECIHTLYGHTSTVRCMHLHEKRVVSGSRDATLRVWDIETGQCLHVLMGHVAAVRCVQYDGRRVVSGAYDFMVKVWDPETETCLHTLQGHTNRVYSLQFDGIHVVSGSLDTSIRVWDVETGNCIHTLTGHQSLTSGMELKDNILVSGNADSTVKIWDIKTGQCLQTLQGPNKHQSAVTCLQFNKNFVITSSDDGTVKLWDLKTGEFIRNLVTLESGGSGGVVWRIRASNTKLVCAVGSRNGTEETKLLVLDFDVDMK
GPR151 activ: activators of human GPR151, primary screen, cell-based, PathHunter beta-arrestin, luminescence. AID 1508602, 2020. activation, % at 11.2 µM. PathHunter beta-arrestin GPR151 cells. 650,000 compounds, 1% hits; in the data active = activation above about 4.9%;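 also: 0% = median of compound wells and 100% = cells with positive control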
Numbers without * were called inactive.

What do the screens show for `COc1cc(Nc2ccn3ncc(-c4ccccc4Cl)c3n2)cc(OC)c1OC`?
MITF primary: 9; TEAD-YAP block: 36*; FBW7 activator: 2; GPR151 activ: 0

What do the screens show for `O=C1NC(c2cc3c(cc2Cl)OCO3)Nc2ccccc21` (centres undefined)?
MITF primary: 7; TEAD-YAP block: 51*; FBW7 activator: 1; GPR151 activ: 0

How did NC(=O)NCC12CC3CC(CC(C3)C1)C2 do in these assays?
MITF primary: -9; TEAD-YAP block: -7; FBW7 activator: 0; GPR151 activ: 1

Results for Nc1nc2c(nc(N3CCOCC3)n2C2OC(CO)C(O)C2O)c(=O)[nH]1 (centres undefined) ?
MITF primary: 10; TEAD-YAP block: 4; FBW7 activator: 2.3*; GPR151 activ: -1

What do the screens show for `CC(=O)c1ccc(NC(=O)C2OC3OC4(CCCCC4)OC3C3OC4(CCCCC4)OC23)cc1` (centres undefined)?
MITF primary: -8; TEAD-YAP block: -20; FBW7 activator: 1; GPR151 activ: 2

What do the screens show for `CCOC(=O)C(CC(C)C)N(Cc1ccc(Cl)cc1)S(=O)(=O)c1ccc([N+](=O)[O-])cc1` (centres undefined)?
MITF primary: 10; TEAD-YAP block: -2; FBW7 activator: 0; GPR151 activ: 0

How did Cc1cn2c(=O)c(C(=O)N(C)CC(=O)N(C)C)cnc2s1 do in these assays?
MITF primary: -1; TEAD-YAP block: 2; FBW7 activator: 0; GPR151 activ: -1

What do the screens show for `O=C(c1ccccc1)N1CCN(CCCc2ccccc2)CC1`?
MITF primary: 31; TEAD-YAP block: -18; FBW7 activator: 0; GPR151 activ: 2

Results for NC(=O)c1c(NC(=O)CCl)sc2c1CCC2 ?
MITF primary: 5; TEAD-YAP block: 61*; FBW7 activator: 0; GPR151 activ: 0

What do the screens show for `Clc1ccc2nc(-c3ccc4c(c3)OCO4)cn2c1`?
MITF primary: -16; TEAD-YAP block: 73*; FBW7 activator: 0; GPR151 activ: -9

How did Cn1c(Nc2nc(N)c3ncn(CCN4CCCC4=O)c3n2)nc2ccccc21 do in these assays?
MITF primary: 3; TEAD-YAP block: 7; FBW7 activator: 0; GPR151 activ: 0

How did COc1cccc(/C=N/Nc2ncnc3nc[nH]c23)c1 do in these assays?
MITF primary: 8; TEAD-YAP block: 48*; FBW7 activator: 0; GPR151 activ: -3

Results for Cc1nc2ccccn2c1C(=O)NCc1ccccc1 ?
MITF primary: -2; TEAD-YAP block: -5; FBW7 activator: 0; GPR151 activ: 5

What do the screens show for `COc1ccc(C(CCN)c2ccccc2OC)cc1` (centres undefined)?
MITF primary: 9; TEAD-YAP block: 0; FBW7 activator: 0; GPR151 activ: 1

How did Cn1cnnc1SCc1ccc(Cl)c(Cl)c1 do in these assays?
MITF primary: -8; TEAD-YAP block: -10; FBW7 activator: 0; GPR151 activ: 1

Results for CCn1nc(-c2ccc(OC)cc2)nc2c(=O)n(C)c(=O)nc1-2 ?
MITF primary: 7; TEAD-YAP block: 96*; FBW7 activator: 0; GPR151 activ: -9

How did Nc1ncnc(N2CCCC2)c1[N+](=O)[O-] do in these assays?
MITF primary: 5; TEAD-YAP block: 33*; FBW7 activator: 0; GPR151 activ: 3

How did O=C(Nc1noc2ncccc12)c1ccccc1F do in these assays?
MITF primary: -5; TEAD-YAP block: 83*; FBW7 activator: 0; GPR151 activ: -3

How did COc1ccc(CNc2ccc3ncc(-c4cccc(CO)c4)n3n2)cc1 do in these assays?
MITF primary: -22; TEAD-YAP block: 33*; FBW7 activator: 0; GPR151 activ: -1

How did CCCn1c(NC(=O)c2cccc(S(=O)(=O)N(C)C(C)C)c2)nc2ccccc21 do in these assays?
MITF primary: 13; TEAD-YAP block: 34*; FBW7 activator: 0; GPR151 activ: 3

How did C#CCOc1c(Br)cc(CO)cc1OCC do in these assays?
MITF primary: -5; TEAD-YAP block: -4; FBW7 activator: 0; GPR151 activ: 0

Results for CN1CCN(c2cc(-c3ccccc3)nc(-c3ccccn3)n2)CC1 ?
MITF primary: -5; TEAD-YAP block: 2; FBW7 activator: 0; GPR151 activ: 0

How did COc1ccc(CCNc2nc(NCc3cccnc3)ncc2C)cc1 do in these assays?
MITF primary: 2; TEAD-YAP block: 40*; FBW7 activator: 0; GPR151 activ: 1
